Compound activity deposited in PubChem BioAssay by The Scripps Research Institute Molecular Screening Center.
A selection: hits, their analogues and other compounds. The true share with any hit is near 3.5%.
MITF inh – blocks human microphthalmia-associated transcription factor; AID 1259374; inhibition, % at 2.6 µM; O75030; AlphaScreen MITF homodimerization, bead proximity signal; 650,000 tested, 0.91% active; in the data active = inhibition above about 50%;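 also: 0% = vehicle wells with protein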
FBW7 act – human FBW7 E3 ligase activation, primary screen. Q969H0. AlphaScreen FBW7–phospho-cyclin E peptide binding, activator screen. normalized activity (activation), % at 26.1 µM. 650,000 tested, 0.13% active. AID 1259310; in the data active = normalized activity above about 1.9%;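 also: purified mutant Fbw7 with reduced substrate affinity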
TEAD-YAP inh – TEAD-YAP interaction inhibition; HEK-TIYL cells, TEAD-Gal4/YAP UAS-luciferase luminescence; inhibition, % at 9.12 µM; 640,000 tested, 1.4% active; AID 1259422; in the data active = inhibition above about 32%;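 also: 0% = median of test compound wells and 100% = reference inhibitor wells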
GPR151 activ – activates the human receptor GPR151. Q8TDV0. PathHunter beta-arrestin GPR151 cells, luminescence. activation, % at 11.2 µM. 650,000 tested, 1% active; in the data active = activation above about 4.9%;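 also: 0% = median of compound wells and 100% = cells with positive control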
Target sequence (Q8TDV0 whole entry, looked up): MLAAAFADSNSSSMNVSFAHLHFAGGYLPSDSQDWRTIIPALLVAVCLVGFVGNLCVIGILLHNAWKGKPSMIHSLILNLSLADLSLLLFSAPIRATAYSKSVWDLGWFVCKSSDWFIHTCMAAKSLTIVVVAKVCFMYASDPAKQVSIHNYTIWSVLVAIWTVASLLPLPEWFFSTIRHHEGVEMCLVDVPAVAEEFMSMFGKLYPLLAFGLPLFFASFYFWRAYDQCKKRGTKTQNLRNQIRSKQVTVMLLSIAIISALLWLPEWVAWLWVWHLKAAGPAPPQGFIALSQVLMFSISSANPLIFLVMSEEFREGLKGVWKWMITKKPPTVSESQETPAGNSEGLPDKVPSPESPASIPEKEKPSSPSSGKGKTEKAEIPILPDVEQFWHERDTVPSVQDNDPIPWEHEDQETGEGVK
Numbers without * were called inactive; x = no result shown; ! = not active in a repeat.

SMILES	MITF inh	FBW7 act	TEAD-YAP inh	GPR151 activ
Cc1cc(C(=O)Nc2ccc3c(c2)OCCO3)cs1	10	0	41*	-5
COc1ccc2c(c1)c(C)c(C)n2CCc1ccc(C)nc1	-6	0	50*	-2
COc1cccc(/C=N/NC(=O)c2cc(-c3ccc(C)cc3)n[nH]2)c1	10	1	45*	1
CCCOc1ccc(C2NC(=O)NC(C)=C2C(=O)OCc2ccc(OC)cc2)cc1 (stereo not given)	-2	0	58*	-1
O=S(=O)(NCc1cccnc1)c1cccc(S(=O)(=O)c2ccc(Cl)c(Cl)c2)c1	0	0	3	1
O=C(O)c1ccccc1N=Nc1ccc(O)c2ncccc12	34	0	-9	0
COc1ccc(CC(=O)N2CCC3(CC2)OCc2cccc(OC)c2O3)cc1OC	8	0	65*	1
CCOC(=O)C1(CCOc2ccccc2)CCN(Cc2ccon2)CC1	5	0	-5	0
O=CC12c3ccccc3C(c3ccccc31)C1C(=O)N(c3ccccc3)C(=O)C12 (stereo not given)	6	0	19	-1
O=C1CCCN1CCCNc1nc(NCCCN2CCCC2=O)c2ncn(CCN3CCCC3=O)c2n1	10	0	-9	-2
OC(COc1ccc2ccccc2c1)CN1CCCCC1 (stereo not given)	-23	0	3	0
Cn1cc(CNc2nncc(-c3ccc(Cl)cc3)n2)cn1	6	0	1	1
CCOc1ccc(OCC(=O)Nc2cccc(C(=O)O)c2)cc1	1	0	4	5
CCN(C1CCCCC1)S(=O)(=O)c1ccc(C(=O)Nc2ccc(F)cc2)cc1	-1	0	33*	1
CCOc1ccc(/C=C2\SC(=S)N(CCC(=O)O)C2=O)cc1	1	0	8	-2
COc1cccc(NC(=O)CCn2c(=O)oc3ccccc32)c1	4	0	-1	0
O=C1c2cccnc2C(=O)N1c1ccc(Oc2ccccc2)cc1	21	0	-29	0
COc1ccc(-c2cc(=O)c3c(O)cc(OC)cc3o2)cc1	24	0	-60	-6
CCCOC(=O)c1c(C)oc2c1cc(NS(=O)(=O)c1ccc(OCC)cc1)c1ccccc12	-1	0	53*	-1
CCOC(=O)N1CCc2c(sc(NC(=O)CCc3ccccc3)c2C#N)C1	-4	0	54*	0
COc1ccc(-n2nc([N+](=O)[O-])c(=Nc3ccccc3)n2O)cc1	11	0	54*	0
CCc1cccc2c1N=C/C2=C\c1c(O)n(Cc2ccco2)c(=O)[nH]c1=O	58*	-1	15	1
CCCc1ccc(-c2ccc(C(=O)Nc3ccc(I)cc3C)cc2)nc1	-9	0	6	1
CCCCc1ccc(NC(=O)c2ccccc2)cc1	10	0	-12	-6
C=CCOC(=O)c1[nH]c2c(c1C)C(=O)CC(c1ccc(OC)cc1)C2 (stereo not given)	1	0	-35	1
SMILES	MITF inh	FBW7 act	TEAD-YAP inh	GPR151 activ
CC(NC(=O)c1cc(-c2ccccc2Cl)nc2ccccc12)c1ccccc1 (stereo not given)	15	0	18	0
CN1C(=O)C(=Cc2ccc(OCc3cccc(C(=O)O)c3)cc2)C(=O)N(C)C1=O	0	0	43*	-9
Cc1nc2c(ccc3nc(NC(=O)C4=COCCO4)sc32)s1	-4	0	79*	-6
O=C1c2ccccc2C(=O)C1(Nc1ccc(OCc2ccccc2Cl)cc1)c1ccccc1	14	0	32*	0
CCOC(=O)CSC1=C(C#N)C(c2ccc(C)o2)CC(=O)N1 (stereo not given)	6	0	60*	1
CCN1CCN(c2ncnc3c(-c4ccc(Cl)cc4)nsc23)CC1	4	0	-37	-1
CCCNc1ccc2ncc(-c3ccc(OC)c(OC)c3)n2n1	-21	0	34*	0
NNC(=O)c1ccc(Cn2nnc(-c3ccccc3)n2)cc1	9	0	6	0
O=C(Nc1cccc(-c2ccn[nH]2)c1)C1CCN(Cc2ccc3nonc3c2)CC1	7	0	12	3
COC(=O)C1=C(C(=O)OC)SC(=C2C(=S)C(C)(C)N(C)c3ccc(C)cc32)S1	52*	0	6	0
Cc1cc2nc3c(nc2cc1C)-c1ccccc1C3=O	2	0	33*	-1
COc1ccc(-c2coc3cc(O)cc(O)c3c2=O)cc1	-5	0	37*!	0
CCOC(=O)c1cnc2ccc(OCC)cc2c1NCCCN(CC)CC	-3	1	33*	0
CC(=O)c1cccc(OCCCCOc2cccc(C(C)=O)c2)c1	-12	0	3	-1
O=C(c1ccc(Br)o1)N1CCN(c2ncnc3c2nnn3-c2ccc(Cl)cc2)CC1	2	0	-1	0
Cc1ccc(Nc2nc(-c3ccc(O)cc3)cs2)nc1	-16	0	33*	1
Nc1ncnc(N/N=C/c2cccc(Br)c2)c1[N+](=O)[O-]	18	0	36*	-4
CCOC(=O)Cc1csc(N/N=C\c2ccc(C(F)(F)F)cc2)n1	14	0	61*	-1
Cc1ccc(S(=O)(=O)N(CC(O)CN2CCOCC2)c2ccccc2)cc1 (stereo not given)	-3	0	0	0
COc1ccc(-c2nnc(C3CCCN(C(C)=O)C3)s2)cc1 (stereo not given)	-2	0	-41	-1
CCOc1cc(/C=C2/C(=N)N3N=C(CC)SC3=NC2=O)cc(Cl)c1OCCOc1ccc(C)cc1C	5	0	-1	1
COCCNCCOCCOc1ccc(C(C)(C)C)cc1C	26	0	-5	-2
c1ccc(CNc2ncnc3ccccc23)cc1	-11	0	51*	0
O=C(NCCCN1CCCC1=O)c1cc2c(Cl)nc3ccccc3c2s1	1	0	-18	-1
O=C(CNC(=O)C12CC3CC(CC(C3)C1)C2)N1CCOCC1	1	0	-1	-1
SMILES	MITF inh	FBW7 act	TEAD-YAP inh	GPR151 activ
CC(c1ccccc1)N1CC(O)=C(c2nc3ccccc3[nH]2)C1=N (stereo not given)	-1	0	55*	1
Cc1ccc2c(c1)sc(=NC(=O)c1cccs1)n2C	9	0	74*	-9
Cc1cccc2nc(NC(=O)c3ccc(Oc4ccccc4)cc3)sc12	-14	0	52*	1
CSc1ccc2nc(N3CCN(C(=O)CN(C)S(C)(=O)=O)CC3)sc2c1	-2	0	-24	0
O=[N+]([O-])c1c(N2CCCCCC2)ncnc1N1CCCCCC1	21	0	3	2
Oc1ccc(CCNc2nc(Nc3ccccc3)nc3c2ncn3-c2ccsc2)cc1	-113	0	38*	0
